The entries come from a sample that favours hits as a whole.
SARS PLpro yeast – qHTS of Yeast-based Assay for SARS-CoV PLP | S. cerevisiae expressing SARS-CoV PLpro, growth rescue | Potency, µM (highest dose often 32.9 µM), most hits filed as activators | 330,000 compounds, 0.19% hits | AID 485353, 2010; note: nearly all actives have a fitted effect of over 55% in size
NS1 function inh – qHTS Assay for Inhibitors of Influenza NS1 Protein Function; Potency, µM (top dose mostly 46.1 µM); 270,000 compounds, 0.4% hits; note: actives are rising curves; nearly all actives have a fitted effect of over 50% in size
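OD600 was taken as the measure of yeast growth restored by compound in an NS1-expressing S. cerevisiae strain. Cells had been washed out of glucose medium and diluted 1:100 into galactose -URA medium, pH 6.0.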
LmPK inh – qHTS Assay for Inhibitors of Leishmania Mexicana Pyruvate Kinase (LmPK); Q27686; purified LmPK, Kinase-Glo ATP luminescence, 1 h; Potency, µM (series often up to 57.5 µM), hits mostly inhibitors; 290,000 compounds, 0.37% hits; AID 1721, 2009; active = well fitted curve in the direction sought with a large enough effect; inconclusive = small, poorly fitted or top-dose-only effect, or another doubt; inactive = no such curve, though single readings can be large; an effect the other way counts as inactive or inconclusive
Target sequence (Q27686 whole entry, looked up): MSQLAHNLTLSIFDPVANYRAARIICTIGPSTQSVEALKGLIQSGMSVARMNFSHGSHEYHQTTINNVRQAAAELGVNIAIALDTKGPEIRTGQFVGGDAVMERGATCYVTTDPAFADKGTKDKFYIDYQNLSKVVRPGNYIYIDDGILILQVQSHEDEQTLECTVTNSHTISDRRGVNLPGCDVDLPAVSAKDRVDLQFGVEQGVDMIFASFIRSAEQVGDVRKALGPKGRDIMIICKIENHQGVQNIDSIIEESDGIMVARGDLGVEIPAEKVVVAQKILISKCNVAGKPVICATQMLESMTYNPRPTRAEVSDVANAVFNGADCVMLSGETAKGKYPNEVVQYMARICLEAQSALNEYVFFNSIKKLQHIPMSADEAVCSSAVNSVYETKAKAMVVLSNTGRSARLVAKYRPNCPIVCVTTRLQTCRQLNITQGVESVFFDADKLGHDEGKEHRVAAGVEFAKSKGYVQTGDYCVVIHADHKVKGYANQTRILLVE
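Purified LmPK (0.1 nM) with 0.5 mM PEP and 0.1 mM ADP in imidazole buffer pH 7.2 with MgCl2/KCl, 1 h at room temperature. ATP formed was read by luciferase luminescence and normalized to no-enzyme and uninhibited controls.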
Shiga inhibitor – A qHTS for Small Molecule Inhibitors of Shiga Toxin; 290,000 compounds, 9.2% hits; inhibition, % at 38.7 µM; AID 2315, 2010; Vero cells, Shiga toxin protein synthesis inhibition reporter; in the data active = inhibition mostly above about 28%, no sharp cut-off; inactive = mostly below about 43%
Cycloheximide cs – Cycloheximide Counterscreen for Small Molecule Inhibitors of Shiga Toxin | 300,000 compounds, 12% hits | max response, % | cell reporter, cycloheximide protein synthesis inhibition counterscreen | AID 2314, 2010; in the data active = max response mostly above about 13%, no sharp cut-off; inactive = mostly below about 14%; note: read at 38.3 µM for the half of the compounds with a filed dose
TbPYK inhibitor – qHTS of Trypanosoma Brucei Inhibitors; 410,000 compounds, 0.12% hits; TbPYK enzyme, Kinase-Glo Plus ATP luminescence, 45 min; AID 624173, 2012; Potency, µM (series often up to 76.8 µM), usual class: inhibitors; active = well fitted curve in the direction sought with a large enough effect; inconclusive = small, poorly fitted or top-dose-only effect, or another doubt; inactive = no such curve, though single readings can be large; an effect the other way counts as inactive or inconclusive; note: nearly all actives have a fitted effect of over 50% in size
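Glycolytic pyruvate kinase of T. brucei was incubated with substrate, test compound and 130 uM ADP for 45 minutes at room temperature. Luminescent Kinase-Glo Plus signal was measured after 10 minutes.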
Flu NS1 inh – Assay for Inhibitors of Influenza NS1 Protein Function: Hit Validation. shares compounds with NS1 function inh. influenza NS1 function cell assay, 15-point titration. activity change, negative = inhibition, % at 32.9 µM. 1,400 tested, under 10 active. AID 492980, 2010
Flu PR8 replic – Assay for Inhibitors of Influenza NS1 Protein Function: Influenza virus replication assay in MDCK cells infected with virus A/PR/8/34; shares compounds with NS1 function inh; MDCK infected influenza A/PR/8/34, virus titer TCID50; active compounds read low; virus titer (log TCID50), log10 TCID50 at 5 µM; 95 compounds, 30% hits; AID 504647, 2011; call rule not given here
A number is an active result; . = inactive; ? = inconclusive; / = no result given; ! = a repeat was not active; [ ] = dose if it differs, or a comment. Unless noted, calls come from the whole dose curve.

SMILES	SARS PLpro yeast	NS1 function inh	LmPK inh	Shiga inhibitor	Cycloheximide cs	TbPYK inhibitor	Flu NS1 inh	others
O=C(CSc1ncn(-c2ccccc2)n1)Nc1nncs1	.	.	.	.	.	.	/
NC(=O)CCn1c2ccccc2c2ccccc21	.	.	.	.	.	.	/
NCCCCCCNc1nc2c(N)ncnc2n1[C@@H]1O[C@@H]2COP(=O)(O)O[C@H]2[C@H]1O	/	/	/	.	.	/	/
CC[C@H](C)[C@H](NC(=O)[C@H](CCC(=O)O)NC(=O)[C@H](CC(N)=O)NC(=O)[C@@H](N)[C@@H](C)O)C(=O)N[C@H](C(=O)N[C@@H](CCC(=O)O)C(=O)N[C@@H](CCC(=O)O)C(=O)N[C@@H](CCC(N)=O)C(=O)N[C@@H](Cc1ccc(O)cc1)C(=O)N[C@H](C(=O)N1CCC[C@H]1C(=O)N[C@@H](CCC(N)=O)C(=O)N[C@@H](CO)C(=O)N[C@@H](CC(C)C)C(=O)N[C@@H](C)C(=O)N[C@H](C(=O)N[C@@H](CC(C)C)C(=O)N[C@@H](CCC(=O)O)C(=O)N[C@@H](CO)C(=O)N[C@H](C(=O)N[C@@H](Cc1ccccc1)C(=O)N[C@@H](CCC(N)=O)C(=O)N[C@@H](CCC(=O)O)C(=O)N[C@@H](CC(C)C)C(=O)NCC(=O)N[C@@H](CCCCN)C(=O)N[C@@H](CC(C)C)C(=O)N[C@H](C(=O)NCC(=O)N1CCC[C@H]1C(=O)N[C@@H](CC(N)=O)C(=O)N[C@@H](CO)C(=O)N[C@@H](CCC(N)=O)C(=O)O)[C@@H](C)O)C(C)C)[C@@H](C)O)[C@@H](C)O)C(C)C	/	/	/	.	.	/	/
Cc1cc(C(=O)O)cc(S(=O)(=O)Nc2ccccc2C(=O)NC(C)c2ccccc2)c1C (stereo unspecified)	.	7.9µM	.	.	.	.	.
COc1ccccc1NS(=O)(=O)c1cccc(C(=O)N/N=C/c2c(C)nn(-c3ccccc3)c2N2CCCC2)c1	.	11.2µM	.	.	.	.	.
CC1(S(=O)(=O)O)CC(=O)c2ccccc2C1=O (stereo unspecified)	.	.	.	.	.	.	/
CSCCC(NS(=O)(=O)c1ccc(C)cc1C)C(=O)Nc1cccnc1 (stereo unspecified)	.	/	/	/	/	.	/
Cc1ccc(-n2c3c(cc(C(=O)NCc4ccco4)c2=O)C(=O)CC(C)(C)C3)cc1	.	1.12µM	.	.	.	.	.
CS(=O)(=O)N1CCc2cc(-c3csc(NC(=O)Cc4ccccc4)n3)ccc21	.	10µM	.	.	.	.	.
O=C(NCc1ccccc1)c1ccc(CN2CCOCC2)cc1	.	?	.	.	.	.	.
O=C(Nc1nc(-c2ccccc2)cs1)c1ccc(S(=O)(=O)N2CCc3ccccc32)cc1	.	5µM	.	.	.	.	?
Cc1oc(C)c2c(=O)ccc3c(c12)OC(N)=C(C#N)C3c1ccc(F)cc1 (stereo unspecified)	.	8.9µM	.	.	.	.	.
CCc1nc2cccnc2n1-c1ccc(CC(=O)Nc2ccccc2Cl)cc1	/	/	/	/	/	.[15.4 µM]	/
COc1cc(S(=O)(=O)NC(Cc2c[nH]c3ccccc23)C(=O)O)ccc1NC(C)=O (stereo unspecified)	.	.	.	.	.	.	/
COc1ccccc1CN(C)C(=O)c1ccccc1Sc1ccccc1C#N	.	.	.	.	.	.	/
CCN1C(=O)CSC1=Nc1ccccc1Cl	.	.	.	.	.	.	/
O=C(OCc1nc2ccsc2c(=O)[nH]1)c1cccc(S(=O)(=O)N2CCOCC2)c1	.	/	/	/	/	.	/
Cc1c(NC(=O)c2ccc(N3CCCC3)c([N+](=O)[O-])c2)cccc1-c1nc2ccccc2s1	.	2µM	.	.	.	.	.
O=C(NCc1ccc2[nH]c3c(c2c1)CCCC3)c1ccc(S(=O)(=O)N2CCCC2)cc1	.	13µM	.	.	.	.	.	Flu PR8 replic=7
Cc1ccc(C2=CC(c3cccs3)n3nnnc3N2)cc1 (stereo unspecified)	.	3.2µM	.	.	47	.	.
O=C1c2ccccc2C(=O)N1c1cccc(-c2nc3ccccc3o2)c1	.	.	.	.	.	.	/
O=C(NN=C1CCCCCC1)c1cn(-c2ccccc2)nc1-c1ccccc1	.	14µM	.	.	.	.	.
CN(C)S(=O)(=O)c1ccc(N2CCCC2)c(C(=O)Nc2nc3c(ccc4ccccc43)s2)c1	.	14.1µM	.	.	.	.	.
O=C(CN1CC[n+]2c(-c3cccs3)csc21)c1ccc(Br)cc1	.	4.5µM	.	.	.	.	.
SMILES	SARS PLpro yeast	NS1 function inh	LmPK inh	Shiga inhibitor	Cycloheximide cs	TbPYK inhibitor	Flu NS1 inh	others
COc1ccccc1-n1c(SCC(=O)NC(C)(C)C)nc(O)cc1=O	.	8.91µM	.	.	.	.	.	Flu PR8 replic=.
COc1ccc(CN2C(=O)NC(=O)/C(=C/c3ccc(OC)c(OC)c3OC)C2=O)cc1	.	10µM	.	.	.	?	.
CC(NC(=O)c1cc2ccccn2n1)c1ccccc1 (stereo unspecified)	/	/	/	/	/	.	/
O=c1cc(-c2ccc(O)c(-c3c(O)cc(O)c4c(=O)cc(-c5ccc(O)cc5)oc34)c2)oc2cc(O)cc(O)c12	.	10µM	.	.	.	.	.
O=C(N/N=C1\CC2CC=CC12)c1ccc(COc2ccccc2)cc1 (stereo unspecified)	.	5.6µM	.	.	.	.	.
CCC(C)NC(=O)c1cc(CC(C)C)on1 (stereo unspecified)	.	?	.	59	49	.	.
CC(C)(C)C(=O)Nc1ccc(N=Nc2ccccc2)cc1	.	.	.	.	.	.	/
CCOC(=O)c1nn(C)c(=S)n(C)c1=O	/	/	/	/	/	.	/
Cc1ccc(S(=O)(=O)Nc2ccccc2-c2ccccc2NS(=O)(=O)c2ccc(C)cc2)cc1	.	10µM	.	.	.	.	.	Flu PR8 replic=.
O=C(CN(C(=O)CCC(=O)Nc1nccs1)c1cccc(F)c1)NCc1ccccc1	.	.	.	.	.	.	/
O=C(O)c1cc[c]([Hg][S]c2ncnc3nc[nH]c23)cc1	/	.	/	/	/	/	/
Cc1ccc(/C=N/n2c(-c3cccnc3)n[nH]c2=S)s1	.	?	.	.	.	?	/
O=C(Cn1ncc2c(=O)oc3ccccc3c21)NCc1ccccc1Cl	/	/	/	/	/	.	/
COc1ccc(Nc2nnc(SCC(=O)c3cc(C)n(CC4CCCO4)c3C)s2)cc1 (stereo unspecified)	.	?	.	112	43	.	.
CN(c1ccccc1)S(=O)(=O)c1ccc(Cl)c(C(=O)Nc2nc3ccccc3[nH]2)c1	.	10µM	.	.	.	.	.
COc1ccc(-n2nc(C(=O)N(C)C)nc2-c2ccccc2)cc1	.	?	.	.	.	.	.
COc1ccc(NS(=O)(=O)c2ccc(OC)c(NC(=O)CCC3CCCC3)c2)cc1	.	?	.	.	.	.	.
Cc1ccc(C)c2[nH]c(=O)c(CN(Cc3ccc4c(c3)OCO4)Cc3nnnn3Cc3ccco3)cc12	.	11µM	.	.	.	.	.
O=C(NCc1ccco1)C1CCCN(S(=O)(=O)c2ccc(-n3cnnn3)cc2)C1 (stereo unspecified)	.	4µM	.	.	.	.	.
COc1ccc(NC(=O)Cn2cc(S(=O)(=O)c3ccccc3)c(=O)c3cc(C)ccc32)cc1Cl	/	/	/	/	/	.	/

Screens deposited in PubChem by National Center for Advancing Translational Sciences (NCATS).
